KB-3-1 tox = KB-3-1 parental cell cytotoxicity; KB-3-1 viability, CellTiter-Glo ATP luminescence, 72 h; Potency, µM (highest dose often 46.1 µM), most hits filed as cytotoxic; hit rate 1.4% among 400,000; AID 1347075; note: nearly all actives have a fitted effect of over 60% in size
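KB-3-1 parental drug-naive adenocarcinoma cells in DMEM/10% FBS, incubated 72 h at 37 C with pin-transferred compounds across a concentration series. Viability by CellTiter-Glo luminescence; concentration-response curves fitted after normalization.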
DT40 TDP1 no CPT = qHTS for Inhibitors of human tyrosyl-DNA phosphodiesterase 1 (TDP1): qHTS in cells in absence of CPT | DT40 Tdp1-/- hTDP1 cells, no CPT, ATP luminescence, 48 h | Potency, µM (highest dose often 46.2 µM), for the others: at the highest dose activity change, negative = growth inhibition, hits mostly inhibitors | hit rate 15% among 420,000 | AID 686978, 2013; note: nearly all actives have a fitted effect of over 55% in size
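Seeded 400 DT40-hTDP1 cells/well (vehicle DMSO, no 20 nM CPT); pinned compounds; ≥48 hr at 37 °C; CellTiter-Glo luminescence as viability measure.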
KB-V1 MDR tox = KB-V1 MDR subline cytotoxicity; KB-V1 MDR cells viability, CellTiter-Glo, 72 h; Potency, µM (doses to about 46.1 µM), hits mostly cytotoxic; hit rate 3.4% among 400,000; AID 1347076; note: nearly all actives have a fitted effect of over 60% in size
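Compound-treated KB-V1 multidrug-resistant cells, 72 h, 37 degrees C; viability by CellTiter-Glo. Fitted qHTS curves give the values.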
HT1080-NT tox = kills 2HG-producing HT-1080-NT fibrosarcoma cells; HT-1080-NT fibrosarcoma viability, CellTiter-Glo ATP luminescence, 48 h; Potency, µM (titrated, usually from 46.1 µM), for inactives: at the top dose activity, negative = less viability, hits mostly cytotoxic; hit rate 1.6% among 360,000;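 note: NT is the 2HG producing partner of a matched IDH1 knockdown line; 0% = DMSO-treated cells and -100% = media-only wells without cells; nearly all actives have a fitted effect of over 55% in size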
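HT-1080-NT fibrosarcoma cells (2HG-overproducing), 750 cells/well in RPMI with 5% FBS, dosed after 2 h and incubated 48 h at 37C. CellTiter-Glo luminescence normalized to DMSO and no-cell wells; concentration-response curves fitted and classed.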
HT1080 IDH1KD tx = HT-1080 IDH1 knockdown cell toxicity (counter line); HT-1080 IDH1 knockdown viability, ATP luminescence, 48 h; Potency, µM (series often up to 46.1 µM), for inactives: top-dose activity, negative = toxicity, usual class: cytotoxic; hit rate 2% among 360,000; AID 686971;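 note: 0% = DMSO wells and -100% = cell-free medium wells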
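% activity derives from luminescence (CellTiter-Glo), normalised to DMSO and no-cell wells. HT-1080-IDH1KD cells, 750/well, had 48 h compound exposure at 37 °C.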
TDP1 cell CPT = growth inhibition of DT40 Tdp1-/-;hTDP1 cells with camptothecin (screen for TDP1 inhibitors). chicken DT40 Tdp1-/-;hTDP1 cells + 20 nM CPT, ATP luminescence, 48 h. Potency, µM (series often up to 46.2 µM), for inactives: at the top dose activity change, negative = growth inhibition, hits mostly inhibitors. AID 686979. hit rate 12% among 420,000; note: nearly all actives have a fitted effect of over 55% in size
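Chicken DT40 Tdp1-/- cells stably complemented with human TDP1 were seeded at 400 cells/well in medium containing 20 nM camptothecin, exposed to pin-transferred compounds, and grown at 37 °C for at least 48 hr. Viability was read as ATP luminescence.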
Numbers without * were called inactive; i = inactive; u = inconclusive; x = not tested or not shown; [ ] = another dose, or the depositor's remark. In the library only some 19% were active in any assay of this set; here they are far more common. Calls come from the whole dose curve; as a rule, active = well fitted curve in the direction sought with a large enough effect; inconclusive = small, poorly fitted or top-dose-only effect, or another doubt; inactive = no such curve, though single readings can be large; an effect the other way counts as inactive or inconclusive. Unless noted, % is set by controls: 0 for no effect and ±100 for the full control effect; potency is the fitted concentration of half-maximal effect.

SMILES	KB-3-1 tox	DT40 TDP1 no CPT	KB-V1 MDR tox	HT1080-NT tox	HT1080 IDH1KD tx	TDP1 cell CPT
Cc1cc(C(=O)CSc2nnnn2-c2ccccc2)c(C)n1-c1ccc2c(c1)OCO2	u	13µM*	7.3µM*	-10%	-20%	23µM*
Cc1c(C(=O)N(C)C)sc2c1c(=O)n(-c1ccc(F)cc1)c(=O)n2Cc1ccccc1C#N	i	-1%	i	x	x	-24%
CCn1c(Nc2ccccc2Cl)nc2ccccc21	i	-26%	i	3%	11%	-20%
Cc1ccc(NC(=O)CN(C)Cc2cccs2)cc1Cl	i	21µM*	i	14%	18%	u
O=C1C2=C(Nc3ccccc3SC2c2ccccc2C(F)(F)F)c2ccccc21 (stereo not drawn)	i	3.3µM*	u	x	x	5.8µM*
COC(=O)C12OCC34C(CC5C(C)=C(O)C(=O)CC5(C)C3C(O)C1O)OC(=O)C(OC(=O)C=C(C)C)C24 (stereo not drawn)	0.21µM*	0.15µM*	7.3µM*	-26%	0.037µM*	0.065µM*
Cc1cc(OCC(=O)Nc2ccncc2)c(C)cc1Br	i	-17%	i	1%	u	u
CCn1cc(C(=O)NCCc2ccc(Cl)cc2)c(=O)c2cc(S(=O)(=O)N3CCc4ccccc4C3)ccc21	i	u	i	x	x	-1%
COc1ccc(CNC(=O)CN2C(=O)CCCc3ccccc32)cc1	i	2%	i	x	x	-20%
BrC(/C=C\c1ccccc1)=N/Nc1nc(N2CCOCC2)nc(N2CCOCC2)n1	i	10µM*	i	u	u	7.3µM*
CCOC(=O)N1CCN(C(=O)c2cc3c(-c4cccc(OC)c4)nn(C)c3s2)CC1	i	23µM*	u	-9%	-16%	u
CSc1ncc(Cl)c(C(=O)Nc2ccccc2C)n1	i	-4%	i	1%	4%	0%
CN(CC(=O)NCCc1ccc(S(N)(=O)=O)cc1)S(=O)(=O)c1ccc(Br)s1	i	-17%	i	-1%	4%	-24%
CC(=NNc1nc2ccccc2o1)c1ncccn1	1.8µM*	13µM*	u	u	1.2µM*	-115%
O=C(N/N=C/c1cc(Cl)ccc1O)c1ccc(Br)cc1	u	5.8µM*	u	9.2µM*	5.8µM*	5.2µM*
COc1cccc(-c2ccnc(-n3ncc(C(=O)NCC(C)(C)CN(C)C)c3C)n2)c1	x	4%	x	x	x	7%
CC(C)(C)OC(=O)N1CCC2(CC1)Oc1ccc(F)cc1C(=O)C21CC(c2ccccc2)=NO1 (stereo not drawn)	u	u	i	-4%	-8%	23µM*
CC1CN(C(=O)c2ccccc2OCc2ccc(Cl)cc2Cl)CC(C)O1 (stereo not drawn)	i	3.7µM*	i	2%	-11%	16µM*
CC1=C(C(=O)N(C)C)CC(CC(=O)NCCCCc2ccccc2)C(=O)N1CCC1=CCCCC1 (stereo not drawn)	i	u	i	4%	12%	u
Cc1ccc(Cl)c(OCC(=O)NCC(c2cccs2)N2CCOCC2)c1 (stereo not drawn)	u	u	i	-24%	-2%	26µM*
COc1ccc(C=C2CCc3ccccc3C2=O)cc1	i	u	i	u	u	u
Cc1ccc(NC(=O)CCNS(=O)(=O)c2ccc3c(c2)CCN3C(=O)C2CC2)c(Cl)c1	i	4.1µM*	i	x	x	5.2µM*
N#CCN1CCN(CCC(=O)Nc2ccc(OCc3ccccc3)cc2)CC1	i	23µM*	i	-3%	-6%	-17%
CCc1ccc2oc(C(=O)Nc3c(C)n(C)n(-c4ccccc4)c3=O)cc(=O)c2c1	i	-17%	i	x	x	-2%
C[C@H](CO)N1C[C@H](C)[C@H](CN(C)C(=O)c2ccccc2)OCc2cnnn2CCCC1=O	i	8%	i	4%	-3%	-27%
SMILES	KB-3-1 tox	DT40 TDP1 no CPT	KB-V1 MDR tox	HT1080-NT tox	HT1080 IDH1KD tx	TDP1 cell CPT
Cc1ccc2c(c1)c1c3n2CCN(C(=O)CN2CCN(C)CC2)C3CCC1 (stereo not drawn)	u	16µM*	21µM*	23µM*	u	u
CC1=C(C(=O)Nc2cccc(C(F)(F)F)c2)C(c2ccccc2)n2ncnc2N1 (stereo not drawn)	i	-17%	u	x	x	-30%
CCOc1ccc(N(CC)C(=O)c2cc3c(s2)-c2ccc(Cl)cc2SC3)cc1	u	u	i	x	x	12µM*
COc1ccc(C2CC(=O)C3=C(C2)Nc2ncnn2C3c2ccccc2)cc1 (stereo not drawn)	i	-23%	u	-7%	-2%[9.24 µM]	5%
CC(=O)Nc1c(O)c2cccc3c2n(c1=O)CCC3	i	-5%	i	18%	19%	10%
Cn1cccc1CC(=O)NNC(=S)NC(=O)c1ccc(F)cc1	i	u	i	-16%	u	u
CN1CCN(C(=O)c2ccc(-c3cnn(C)c3)c3ccoc23)CC1	i	2%	i	23%	21%	-9%
COc1ccc2nc(NC(=O)C3CC(=O)N(c4ccccc4)C3)sc2c1 (stereo not drawn)	i	u	i	2%	11%	-18%
O=S(=O)(c1cc(Cl)cc(Cl)c1)N1CCN(c2nc(-c3cccs3)nc3ccccc23)CC1	i	u	i	x	x	-27%
COc1ccc(C(=O)N2CCC2(C)C(=O)NC(C)C)c(OC)c1 (stereo not drawn)	i	7%	u	u	u	-5%
CC1(C)Cc2ccccc2-c2nnc(SCC(=O)N3CCN(c4ccccc4)CC3)n21	12µM*	u	2.3µM*	-30%	u	u
COc1ccc(OCC(=O)Nc2ccc(Cl)c(-c3nc4ncccc4o3)c2)cc1	i	-23%	i	x	x	-25%
CCC(=O)Nc1nnc(S(=O)(=O)N(C)Cc2ccc(Cl)cc2)s1	i	-10%	i	x	x	3%
CCc1cccc(C)c1NS(=O)(=O)c1cc2[nH]c(=O)c(=O)[nH]c2cc1C	i	-21%	u	x	x	4%
Cc1cc(Br)ccc1NC(=O)CNC(=O)CN1C(=O)NC2(CCCCCC2)C1=O	i	-16%	i	26%	0%	-30%
O=C(Nc1cccnc1)c1cc(-c2ccco2)on1	i	u	i	-11%[9.24 µM]	-1%	9.2µM*
COc1ccc(-c2onc(C)c2-c2ccccc2)c(O)c1	u	18µM*	u	u	16µM*	u
CCCc1cc(C(=O)Nc2cccnc2)no1	i	-5%	u	28%	8%	9.2µM*

Screening results: PubChem BioAssay, National Center for Advancing Translational Sciences (NCATS)
